Data reported in PubChem BioAssay.
Where a SMILES comes first, the peptide text is derived from it. The star is where a group is joined. Boc = CC(C)(C)OC(=O)*

What was measured:
[1] = test system: Botulinum neurotoxin type F light chain protease (Clostridium botulinum); experiment: Clostridium botulinum type F light chain protease inhibitors, microsphere substrate cleavage, validation (AID 588459); details: multiplex microsphere protease substrate cleavage assay, flow cytometry; at 10 µM; active compounds read high
[2] = molecular target: Botulinum neurotoxin type A (Clostridium botulinum) (UniProt P0DPI0); experiment: BoNT/A light chain protease inhibitors, biochemical, multiplex microsphere flow cytometry, validation set (AID 588460); details: at 10 µM, active compounds read high
Chain of Botulinum neurotoxin type A (Clostridium botulinum) (P0DPI0 whole entry, looked up): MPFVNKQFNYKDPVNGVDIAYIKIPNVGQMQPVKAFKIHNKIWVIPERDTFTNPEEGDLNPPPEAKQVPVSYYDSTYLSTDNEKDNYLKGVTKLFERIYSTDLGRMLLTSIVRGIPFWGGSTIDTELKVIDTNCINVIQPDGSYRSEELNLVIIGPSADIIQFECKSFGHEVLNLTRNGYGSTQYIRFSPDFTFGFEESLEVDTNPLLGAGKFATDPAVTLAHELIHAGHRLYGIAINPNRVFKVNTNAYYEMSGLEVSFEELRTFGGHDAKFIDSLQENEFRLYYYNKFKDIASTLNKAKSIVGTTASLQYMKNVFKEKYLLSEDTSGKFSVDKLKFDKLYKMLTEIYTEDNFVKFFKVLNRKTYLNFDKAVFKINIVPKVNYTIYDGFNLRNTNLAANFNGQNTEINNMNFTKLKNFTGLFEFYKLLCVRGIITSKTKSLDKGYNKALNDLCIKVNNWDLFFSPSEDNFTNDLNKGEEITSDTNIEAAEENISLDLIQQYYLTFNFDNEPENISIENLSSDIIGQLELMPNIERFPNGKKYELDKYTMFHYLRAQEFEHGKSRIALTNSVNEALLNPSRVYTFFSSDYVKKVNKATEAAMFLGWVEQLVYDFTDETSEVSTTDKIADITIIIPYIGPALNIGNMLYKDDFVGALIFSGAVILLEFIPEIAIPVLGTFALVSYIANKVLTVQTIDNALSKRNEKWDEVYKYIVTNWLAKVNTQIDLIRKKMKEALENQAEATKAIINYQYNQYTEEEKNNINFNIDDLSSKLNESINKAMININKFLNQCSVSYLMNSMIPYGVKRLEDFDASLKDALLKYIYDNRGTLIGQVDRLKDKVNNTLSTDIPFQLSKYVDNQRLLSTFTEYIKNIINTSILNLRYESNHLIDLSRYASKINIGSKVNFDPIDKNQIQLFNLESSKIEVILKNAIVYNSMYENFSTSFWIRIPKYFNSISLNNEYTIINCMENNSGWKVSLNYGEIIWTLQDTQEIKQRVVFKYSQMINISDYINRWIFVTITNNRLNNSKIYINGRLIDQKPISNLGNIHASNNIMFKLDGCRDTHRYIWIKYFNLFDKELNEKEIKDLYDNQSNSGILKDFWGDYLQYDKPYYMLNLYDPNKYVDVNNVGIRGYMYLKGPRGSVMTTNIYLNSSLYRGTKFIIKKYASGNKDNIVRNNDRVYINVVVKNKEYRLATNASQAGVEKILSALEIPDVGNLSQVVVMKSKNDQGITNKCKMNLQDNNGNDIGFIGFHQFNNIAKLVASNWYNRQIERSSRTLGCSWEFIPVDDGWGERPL

[3] = molecular target: Lethal factor (Bacillus anthracis) (UniProt P15917); experiment: Bacillus anthracis lethal factor inhibition, microsphere flow cytometry protease assay, validation at 10 µM (AID 588461); details: multiplex microsphere protease cleavage assay, active compounds read high
Chain of Lethal factor (Bacillus anthracis) (P15917 whole entry, looked up): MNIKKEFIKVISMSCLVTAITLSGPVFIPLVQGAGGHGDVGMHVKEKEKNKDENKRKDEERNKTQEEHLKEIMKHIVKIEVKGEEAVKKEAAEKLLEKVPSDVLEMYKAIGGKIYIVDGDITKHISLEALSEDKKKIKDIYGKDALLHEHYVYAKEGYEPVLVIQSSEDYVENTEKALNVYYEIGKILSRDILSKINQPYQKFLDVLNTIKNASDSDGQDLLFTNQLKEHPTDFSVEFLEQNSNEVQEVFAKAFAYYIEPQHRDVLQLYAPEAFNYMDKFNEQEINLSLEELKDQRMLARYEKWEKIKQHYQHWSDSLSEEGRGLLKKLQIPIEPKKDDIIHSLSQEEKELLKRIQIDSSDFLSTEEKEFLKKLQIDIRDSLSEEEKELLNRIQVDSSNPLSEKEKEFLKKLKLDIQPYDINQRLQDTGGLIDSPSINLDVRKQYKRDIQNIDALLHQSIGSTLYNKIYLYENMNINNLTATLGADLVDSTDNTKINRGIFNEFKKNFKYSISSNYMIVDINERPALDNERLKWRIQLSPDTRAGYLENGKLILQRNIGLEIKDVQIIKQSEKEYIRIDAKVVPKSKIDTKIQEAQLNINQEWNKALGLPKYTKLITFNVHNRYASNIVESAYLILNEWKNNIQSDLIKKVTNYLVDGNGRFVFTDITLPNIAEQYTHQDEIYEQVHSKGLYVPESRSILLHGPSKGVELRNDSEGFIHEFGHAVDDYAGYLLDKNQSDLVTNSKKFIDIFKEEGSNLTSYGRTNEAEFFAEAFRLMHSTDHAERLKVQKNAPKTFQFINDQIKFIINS

Measured: inhibition

CC1(C)C(=O)OC(c2cccs2)C2(CCCCC2)C1=O (centres undefined)
inactive: [1] -2.1% | [2] -1.3% | [3] -6.2%

c1ccc(-c2ccc(C(c3ccccc3)n3ccnc3)cc2)cc1 (centres undefined)
inactive: [1] -0.7% | [2] -1.3% | [3] -1.4%

COc1ccc2c(c1OC)C(=O)OC2C1c2c(cc3c(c2OC)OCO3)CCN1C (centres undefined)
inactive: [1] 0.2% | [2] -0.4% | [3] 0.2%

COc1ccc(CNC(=O)C2CCN(C(=O)[C@@H](CC(C)C)NC(=O)OC(C)(C)C)CC2)cc1
inactive: [1] 1.1% | [2] -0.8% | [3] -3.7%

OC(COCc1ccccc1)CN1CCN(Cc2ccc3c(c2)OCO3)CC1 (centres undefined)
inactive: [1] 0.6% | [2] 0.3% | [3] 2.8%

CC(=O)C1=C(NC(=O)c2ccc(C(F)(F)F)cc2)C[C@@H]2[C@H]1C2(C)C
inactive: [1] 2% | [2] 1.5% | [3] -1%

CC(=O)[C@H]1CC[C@H]2[C@@H]3CCC4=CC(=O)CC[C@]4(C)[C@H]3CC[C@]12C
inactive: [1] 2.7% | [2] 1.5% | [3] 3.1%

O=C(O)/C=C/c1cccc(OCc2ccccc2)c1
inactive: [1] -2.1% | [2] -0.9% | [3] 3.3%

CCNCCC(CCC(C)C)c1ccc2c(c1)OCO2 (centres undefined)
inactive: [1] -3.1% | [2] -1.3% | [3] -0.1%

CC(C)(C)NCC(O)c1cc(O)cc(O)c1 (centres undefined)
inactive: [1] -5.4% | [2] 0.7% | [3] 3.9%

CC(C(=O)O)c1ccc(N2Cc3ccccc3C2=O)cc1 (centres undefined)
inactive: [1] 1.4% | [2] -1.6% | [3] -4.3%

COc1ccc(C(=O)Nc2cccnc2)cc1C(=O)Nc1cccnc1
inactive: [1] 2.9% | [2] 1.3% | [3] -0.7%

COc1ccc(CCNC(=O)c2c(O)c3c([nH]c2=O)CCCC3)cc1
inactive: [1] 2.6% | [2] 0.3% | [3] -14.2%

O=C(c1ccc([N+](=O)[O-])cc1)N1CCSC1c1ccccc1Cl (centres undefined)
inactive: [1] -3.8% | [2] -0.1% | [3] -1.3%

O=c1[nH]c(=O)n(C2CCCO2)cc1F (centres undefined)
inactive: [1] -5.7% | [2] -0.7% | [3] 1.8%

COc1ccc(C(=O)Nc2ccccc2C(=O)NCCCn2ccnc2)cc1
inactive: [1] -3.6% | [2] -1.8% | [3] -3.7%

COc1ccc2oc(C)c(C(N)=O)c2c1
inactive: [1] -1.6% | [2] 0.5% | [3] -0.4%

C[C@H]([C@@H](N)C(=O)N[C@@H](C(=O)O)[C@@H]1O[C@H](n2ccc(=O)[nH]c2=O)[C@@H](O)[C@H]1O)[C@@H](O)c1ccc(O)cn1
inactive: [1] 0.3% | [2] -1% | [3] -3.6%

CS(=O)(=O)Nc1cccc(C(=O)CC2(O)C(=O)Nc3ccc(Br)cc32)c1 (centres undefined)
inactive: [1] 3.1% | [2] 1.3% | [3] 6.6%

CC(C)CC(NC(=O)C1CCCN1C(=O)OC(C)(C)C)C(=O)NCC(N)=O (stereo not drawn) (Boc-Pro-Leu-Gly-NH2; configuration not given here)
inactive: [1] 3.5% | [2] 0.3% | [3] 4.3%

COC(=O)c1ccc(C(=O)OC)c(NC(=O)C(C)C)c1
inactive: [1] -0.3% | [2] -1.3% | [3] -1.4%

CC1(C)CC(CC(=O)O)(c2ccc(Cl)cc2)CCO1 (centres undefined)
inactive: [1] 2.5% | [2] -1.9% | [3] -4.6%

O=C(CN1CCN(Cc2ccccc2)CC1)N1CCCc2c1c(=O)oc1ccc(O)cc21
inactive: [1] 2% | [2] -1.5% | [3] -8.3%

Cn1c(=O)c2nc3ccccc3nc2n(C)c1=O
inactive: [1] -0.9% | [2] 0.5% | [3] -5.4%

Cc1ncc(C(=O)O)c(C(=O)O)c1N
inactive: [1] 0.4% | [2] -0.1% | [3] 2.4%

CC(=O)Nc1ccc2[nH]c(C)c(CC=C(Cl)Cl)c(=O)c2c1
inactive: [1] -0.7% | [2] -1.7% | [3] -4.2%

Nc1ccc(-c2nc3ncccc3o2)c(Cl)c1
inactive: [1] -2.1% | [2] -1.8% | [3] -10.9%

CS(=O)(=O)Oc1ccc2c(c1)O/C(=C\C=C\c1ccccc1)C2=O
inactive: [1] 26.9% | [2] 28.3% | [3] 25%
